About 7,900 targets were measured; listed, in parts, are those with a hit and a random draw of the rest. About 0.6% of all pairs of compound and target were hits.
Legend:
Test in all cases: log2 fold change, soluble protein after heating vs DMSO (PISA); higher = thermal stabilisation; K562 cells, 10 uM, 30 min; active = over 0.2 and 3.5 SD of the protein, either way, in both replicates (recomputed)
[1] = compound: NC(=O)Nc1cc(-c2cccc(F)c2)sc1C(=O)N[C@H]1CCCNC1
Outline: (§1)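 K562 cells at 2×10^6 cells/mL were treated for 30 min with 10 μM compound, and aliquots were heated for 3 min over 48°C-58°C before pooling. Extraction used PBS with 0.5% NP-40 at 4°C, and soluble protein was the supernatant after 21,000xg for 90 min, measured by TMTpro 16plex LC-MS/MS with channel sums equalised. Thermal stability values, relative to control samples and from duplicates, are log2 fold changes.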

[2] = compound: NC(=O)c1cnc(N[C@@H]2CCCC[C@@H]2N)nc1Nc1cccc(-n2nccn2)c1
Outline: as §1

[3] = compound: NC1(c2ccc(-c3nc4ccn5c(=O)[nH]nc5c4cc3-c3ccccc3)cc2)CCC1
Outline: as §1

[4] = compound: NCC(=O)Nc1ccc(-n2nc(C(F)(F)F)cc2-c2ccc3c(ccc4ccccc43)c2)cc1
Outline: as §1

[5] = compound: Nc1ccccc1NC(=O)c1ccc(CNC(=O)OCc2cccnc2)cc1 [entinostat]
Outline: as §1

[6] = compound: O=C(CCCCCCC(=O)Nc1ccccc1)NO [vorinostat]
Outline: as §1

[7] = compound: O=C(CCCCCCNC(=O)c1cnc(N(c2ccccc2)c2ccccc2Cl)nc1)NO [citarinostat]
Outline: as §1

[8] = compound: O=C(O)c1ccc2c(c1)nc(Nc1cccc(Cl)c1)c1ccncc12 [silmitasertib]
Outline: as §1

[9] = compound: O=C1NC(=O)C(c2cnc3ccccn23)=C1c1cn2c3c(cc(F)cc13)CN(C(=O)N1CCCCC1)CC2
Outline: as §1

[10] = compound: c1cc(OCCN2CCCCC2)cc(-c2n[nH]c3ccc(-c4nnc[nH]4)cc23)c1
Outline: as §1

Measured: log2 fold change

UTP14A (UniProt Q9BVJ6)
Chain of UniProt Q9BVJ6 (Q9BVJ6 whole entry, looked up): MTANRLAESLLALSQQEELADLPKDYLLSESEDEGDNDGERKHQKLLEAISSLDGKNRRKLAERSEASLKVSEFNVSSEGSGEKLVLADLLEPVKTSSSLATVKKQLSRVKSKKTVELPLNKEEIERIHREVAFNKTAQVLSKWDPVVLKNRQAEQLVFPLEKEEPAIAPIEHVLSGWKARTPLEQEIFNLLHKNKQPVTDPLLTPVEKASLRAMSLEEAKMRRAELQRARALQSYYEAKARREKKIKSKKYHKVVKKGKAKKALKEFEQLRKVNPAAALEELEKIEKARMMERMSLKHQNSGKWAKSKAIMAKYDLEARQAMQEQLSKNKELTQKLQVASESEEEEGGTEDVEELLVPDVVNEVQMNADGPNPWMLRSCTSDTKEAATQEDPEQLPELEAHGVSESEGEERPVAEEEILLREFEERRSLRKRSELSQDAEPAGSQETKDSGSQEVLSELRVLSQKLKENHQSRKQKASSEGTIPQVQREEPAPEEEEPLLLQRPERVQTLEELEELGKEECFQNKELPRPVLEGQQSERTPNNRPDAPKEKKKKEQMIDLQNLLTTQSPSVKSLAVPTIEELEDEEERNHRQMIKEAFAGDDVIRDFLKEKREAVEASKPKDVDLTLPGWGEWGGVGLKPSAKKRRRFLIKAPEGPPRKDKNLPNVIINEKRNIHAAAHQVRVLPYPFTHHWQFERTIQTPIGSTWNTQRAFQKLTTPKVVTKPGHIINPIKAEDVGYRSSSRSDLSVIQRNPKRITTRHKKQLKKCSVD
inactive: [1] 0.079 | [2] 0.048 | [3] 0.083 | [4] 0.076 | [5] 0.012 | [6] 0 | [7] -0.04 | [8] 0.128 | [9] 0.082 | [10] -0.092

WNK1 isoform 7 (UniProt Q9H4A3)
inactive: [1] 0.002 | [2] 0.001 | [3] -0.037 | [4] -0.042 | [5] 0.008 | [6] -0.05 | [7] 0.009 | [8] -0.062 | [9] -0.01 | [10] -0.063

TRAPPC3 (UniProt O43617)
inactive: [1] 0.017 | [2] -0.056 | [3] -0.145 | [4] -0.058 | [5] 0.022 | [6] 0.004 | [7] 0.038 | [8] 0.032 | [9] 0 | [10] -0.048

UBAP2L isoform 1 (UniProt Q14157)
inactive: [1] 0.071 | [2] 0.076 | [3] -0.064 | [4] 0.039 | [5] -0.043 | [6] 0.041 | [7] -0.022 | [8] -0.031 | [9] -0.012 | [10] 0.03

UBE4A isoform 2 (UniProt Q14139)
Chain of UniProt Q14139 (Q14139 whole entry, looked up): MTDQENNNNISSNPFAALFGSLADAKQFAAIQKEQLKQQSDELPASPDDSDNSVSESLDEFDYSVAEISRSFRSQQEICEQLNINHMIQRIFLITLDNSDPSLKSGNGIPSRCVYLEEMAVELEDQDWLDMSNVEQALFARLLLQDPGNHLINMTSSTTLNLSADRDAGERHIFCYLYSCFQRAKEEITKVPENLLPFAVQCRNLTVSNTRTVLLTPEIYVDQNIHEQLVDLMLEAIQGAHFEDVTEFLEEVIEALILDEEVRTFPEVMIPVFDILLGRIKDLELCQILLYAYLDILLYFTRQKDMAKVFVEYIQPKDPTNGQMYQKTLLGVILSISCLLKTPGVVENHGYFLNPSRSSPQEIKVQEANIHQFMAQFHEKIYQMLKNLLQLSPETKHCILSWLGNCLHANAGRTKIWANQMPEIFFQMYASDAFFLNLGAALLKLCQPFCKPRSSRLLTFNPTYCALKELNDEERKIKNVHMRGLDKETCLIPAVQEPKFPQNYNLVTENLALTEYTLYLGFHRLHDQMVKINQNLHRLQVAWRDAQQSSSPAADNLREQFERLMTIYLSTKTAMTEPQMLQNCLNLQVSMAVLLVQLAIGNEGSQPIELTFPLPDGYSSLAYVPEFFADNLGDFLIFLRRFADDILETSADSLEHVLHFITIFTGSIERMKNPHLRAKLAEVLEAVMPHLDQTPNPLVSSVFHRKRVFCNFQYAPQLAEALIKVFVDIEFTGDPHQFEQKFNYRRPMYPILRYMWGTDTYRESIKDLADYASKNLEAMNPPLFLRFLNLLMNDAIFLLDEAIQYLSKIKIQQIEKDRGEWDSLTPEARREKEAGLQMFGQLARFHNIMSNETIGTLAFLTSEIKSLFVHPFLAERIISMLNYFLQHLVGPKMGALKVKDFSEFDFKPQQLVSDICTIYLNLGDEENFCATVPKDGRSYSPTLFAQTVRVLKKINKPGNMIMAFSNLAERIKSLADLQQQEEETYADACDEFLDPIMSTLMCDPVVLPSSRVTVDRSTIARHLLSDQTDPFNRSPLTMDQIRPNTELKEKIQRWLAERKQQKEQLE
inactive: [1] -0.017 | [2] 0.01 | [3] -0.136 | [4] 0.001 | [5] 0.146 | [6] 0.133 | [7] 0.059 | [8] 0.117 | [9] 0.026 | [10] -0.014

TRIP10 isoform 2 (UniProt Q15642)
Chain of UniProt Q15642 (Q15642 whole entry, looked up): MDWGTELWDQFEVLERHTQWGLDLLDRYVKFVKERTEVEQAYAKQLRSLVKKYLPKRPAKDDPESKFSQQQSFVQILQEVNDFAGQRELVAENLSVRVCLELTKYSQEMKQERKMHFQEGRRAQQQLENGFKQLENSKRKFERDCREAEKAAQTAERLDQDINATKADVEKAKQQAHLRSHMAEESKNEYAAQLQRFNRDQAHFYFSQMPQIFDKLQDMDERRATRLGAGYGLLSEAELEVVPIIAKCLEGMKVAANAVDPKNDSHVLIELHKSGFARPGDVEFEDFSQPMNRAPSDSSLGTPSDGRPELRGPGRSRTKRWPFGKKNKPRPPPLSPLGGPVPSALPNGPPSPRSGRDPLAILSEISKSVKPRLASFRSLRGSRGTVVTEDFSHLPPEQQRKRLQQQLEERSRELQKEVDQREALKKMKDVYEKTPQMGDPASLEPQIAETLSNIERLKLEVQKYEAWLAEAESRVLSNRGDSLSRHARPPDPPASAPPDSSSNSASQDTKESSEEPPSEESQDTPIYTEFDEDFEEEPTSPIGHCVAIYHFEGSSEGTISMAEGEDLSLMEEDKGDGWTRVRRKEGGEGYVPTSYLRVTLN
active: [4] -0.849
inactive: [1] -0.067 | [2] 0.057 | [3] -0.065 | [5] -0.2 | [6] 0.026 | [7] -0.11 | [8] -0.065 | [9] -0.052 | [10] 0.008

VRK2 (UniProt Q86Y07)
Chain of UniProt Q86Y07 (Q86Y07 whole entry, looked up): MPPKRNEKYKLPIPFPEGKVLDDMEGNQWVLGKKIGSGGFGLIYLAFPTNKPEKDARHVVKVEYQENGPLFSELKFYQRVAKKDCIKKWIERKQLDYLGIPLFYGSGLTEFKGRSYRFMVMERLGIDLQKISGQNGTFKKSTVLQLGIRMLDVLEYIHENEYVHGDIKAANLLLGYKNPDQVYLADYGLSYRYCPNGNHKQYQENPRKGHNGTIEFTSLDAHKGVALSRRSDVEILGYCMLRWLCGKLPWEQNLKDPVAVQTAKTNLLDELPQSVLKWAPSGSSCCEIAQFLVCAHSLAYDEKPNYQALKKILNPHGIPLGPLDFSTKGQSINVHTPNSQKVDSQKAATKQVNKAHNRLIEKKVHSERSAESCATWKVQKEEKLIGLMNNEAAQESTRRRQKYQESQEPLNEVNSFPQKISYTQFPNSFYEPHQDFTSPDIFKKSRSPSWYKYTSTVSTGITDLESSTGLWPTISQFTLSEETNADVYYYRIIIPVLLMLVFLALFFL
inactive: [1] 0.023 | [2] 0.04 | [3] -0.111 | [4] -0.025 | [5] 0.032 | [6] 0.02 | [7] 0.008 | [8] 0 | [9] 0.06 | [10] 0.001

TMEM173 (UniProt Q86WV6)
inactive: [1] 0.002 | [2] -0.041 | [3] -0.078 | [4] -0.06 | [5] 0.032 | [6] -0.09 | [7] -0.028 | [8] -0.041 | [9] 0.035 | [10] 0.006

USP7 (UniProt Q93009)
inactive: [1] -0.039 | [2] -0.062 | [3] -0.263 | [4] -0.07 | [5] 0.097 | [6] 0.182 | [7] 0.096 | [8] -0.028 | [9] -0.037 | [10] 0.046

VPS18 (UniProt Q9P253)
inactive: [1] 0.019 | [2] -0.13 | [3] -0.216 | [4] 0.079 | [5] 0.08 | [6] 0.089 | [7] 0.009 | [8] 0.005 | [9] 0.023 | [10] 0.005

TOE1 (UniProt Q96GM8)
inactive: [1] 0.09 | [2] -0.011 | [3] 0.104 | [4] -0.01 | [5] -0.038 | [6] -0.047 | [7] 0.011 | [8] 0.026 | [9] 0.122 | [10] -0.18

TSFM (UniProt P43897)
Chain of UniProt P43897 (P43897 whole entry, looked up): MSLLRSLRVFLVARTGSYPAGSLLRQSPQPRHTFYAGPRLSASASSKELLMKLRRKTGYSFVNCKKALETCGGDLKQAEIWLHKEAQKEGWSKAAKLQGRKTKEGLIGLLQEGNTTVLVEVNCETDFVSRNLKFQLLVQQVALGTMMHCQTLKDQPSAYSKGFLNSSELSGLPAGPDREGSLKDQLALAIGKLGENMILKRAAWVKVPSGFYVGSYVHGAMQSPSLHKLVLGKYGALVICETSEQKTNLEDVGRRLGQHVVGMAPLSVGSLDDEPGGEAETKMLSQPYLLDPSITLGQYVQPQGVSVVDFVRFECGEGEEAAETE
inactive: [1] -0.068 | [2] 0.03 | [3] -0.05 | [4] -0.076 | [5] 0.162 | [6] 0.016 | [7] 0.181 | [8] 0.11 | [9] -0.043 | [10] 0

UGGT1 (UniProt Q9NYU2)
inactive: [1] 0.028 | [2] -0.025 | [3] -0.06 | [4] 0.017 | [5] -0.001 | [6] -0.004 | [7] 0.047 | [8] 0.01 | [9] -0.025 | [10] -0.035

VPS28 (UniProt Q9UK41)
inactive: [1] -0.059 | [2] -0.079 | [3] -0.177 | [4] -0.055 | [5] 0.064 | [6] 0.052 | [7] 0.122 | [8] 0.058 | [9] -0.001 | [10] -0.012

TRMT10A (UniProt Q8TBZ6)
inactive: [1] 0.015 | [2] -0.005 | [3] -0.075 | [4] -0.109 | [5] -0.039 | [6] -0.003 | [7] -0.013 | [8] -0.023 | [9] 0.007 | [10] -0.02

WDR11 (UniProt Q9BZH6)
inactive: [1] 0.039 | [2] -0.164 | [3] -0.087 | [4] -0.192 | [5] -0.024 | [6] -0.007 | [7] -0.067 | [8] -0.025 | [9] -0.016 | [10] -0.036

USP14 (UniProt P54578)
inactive: [1] -0.008 | [2] -0.006 | [3] -0.161 | [4] -0.057 | [5] 0.025 | [6] -0.03 | [7] 0.051 | [8] 0.007 | [9] -0.029 | [10] 0.005

VTA1 (UniProt Q9NP79)
inactive: [1] -0.029 | [2] 0.018 | [3] -0.185 | [4] -0.045 | [5] 0.036 | [6] 0.036 | [7] 0.054 | [8] 0.023 | [9] -0.076 | [10] 0.009

TNFRSF8 (UniProt P28908)
inactive: [1] -0.12 | [2] 0.128 | [3] 0.106 | [4] 0.025 | [5] -0.066 | [6] -0.078 | [7] -0.003 | [8] -0.052 | [9] -0.053 | [10] -0.025

TPM2 (UniProt P07951)
Chain of UniProt P07951 (P07951 whole entry, looked up): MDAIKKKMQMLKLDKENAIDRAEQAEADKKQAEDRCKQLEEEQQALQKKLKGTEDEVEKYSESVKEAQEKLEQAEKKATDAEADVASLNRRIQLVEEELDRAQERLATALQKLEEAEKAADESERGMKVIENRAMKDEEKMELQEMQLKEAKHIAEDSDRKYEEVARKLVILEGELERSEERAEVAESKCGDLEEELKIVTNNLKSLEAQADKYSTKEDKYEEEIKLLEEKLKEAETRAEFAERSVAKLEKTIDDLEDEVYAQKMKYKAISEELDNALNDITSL
inactive: [1] 0.119 | [2] 0.081 | [3] 0.157 | [4] 0.201 | [5] 0.077 | [6] -0.077 | [7] 0.103 | [8] -0.07 | [9] 0.162 | [10] 0.171

WAPL isoform 3 (UniProt Q7Z5K2)
Chain of UniProt Q7Z5K2 (Q7Z5K2 whole entry, looked up): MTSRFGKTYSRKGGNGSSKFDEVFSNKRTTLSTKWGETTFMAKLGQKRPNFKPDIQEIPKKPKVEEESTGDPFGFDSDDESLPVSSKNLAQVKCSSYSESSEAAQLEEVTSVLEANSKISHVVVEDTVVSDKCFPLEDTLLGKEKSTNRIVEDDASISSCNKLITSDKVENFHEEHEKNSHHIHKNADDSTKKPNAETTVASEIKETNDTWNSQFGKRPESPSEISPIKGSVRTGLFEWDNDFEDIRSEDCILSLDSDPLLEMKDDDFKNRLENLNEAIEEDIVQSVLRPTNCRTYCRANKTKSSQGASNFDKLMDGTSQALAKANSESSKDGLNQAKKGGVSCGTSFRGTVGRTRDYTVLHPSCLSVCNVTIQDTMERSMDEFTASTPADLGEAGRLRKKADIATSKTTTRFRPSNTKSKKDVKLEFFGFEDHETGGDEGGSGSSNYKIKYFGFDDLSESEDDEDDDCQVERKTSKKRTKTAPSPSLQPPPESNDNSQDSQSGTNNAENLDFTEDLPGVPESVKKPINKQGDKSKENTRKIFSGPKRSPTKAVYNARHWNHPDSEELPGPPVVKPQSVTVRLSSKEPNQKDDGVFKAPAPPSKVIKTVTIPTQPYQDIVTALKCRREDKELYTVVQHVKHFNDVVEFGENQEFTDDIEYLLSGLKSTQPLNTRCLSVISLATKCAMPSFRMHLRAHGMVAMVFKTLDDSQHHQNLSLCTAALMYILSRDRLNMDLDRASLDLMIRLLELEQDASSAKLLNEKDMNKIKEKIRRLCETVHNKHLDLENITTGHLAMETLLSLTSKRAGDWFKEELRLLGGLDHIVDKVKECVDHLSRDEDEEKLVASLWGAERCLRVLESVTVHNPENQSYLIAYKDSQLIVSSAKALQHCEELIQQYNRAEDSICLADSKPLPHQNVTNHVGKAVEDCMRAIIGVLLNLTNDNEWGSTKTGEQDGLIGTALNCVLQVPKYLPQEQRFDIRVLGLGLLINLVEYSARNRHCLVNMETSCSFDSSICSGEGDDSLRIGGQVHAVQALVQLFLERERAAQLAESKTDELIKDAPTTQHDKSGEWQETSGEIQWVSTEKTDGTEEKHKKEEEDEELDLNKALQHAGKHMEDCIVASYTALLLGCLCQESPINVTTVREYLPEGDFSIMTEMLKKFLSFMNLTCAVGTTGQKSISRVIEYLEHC
inactive: [1] -0.009 | [2] -0.033 | [4] -0.066 | [5] 0.01 | [6] 0.082 | [7] 0.198 | [8] 0.067 | [9] -0.148 | [10] 0.078
active: [3] -0.423

WDR47 (UniProt O94967)
active: [3] -0.224
inactive: [1] 0.072 | [2] -0.023 | [4] -0.065 | [5] 0.002 | [6] -0.014 | [7] 0.014 | [8] 0.089 | [9] 0.004 | [10] 0.282

VPS8 (UniProt Q8N3P4)
inactive: [1] -0.035 | [2] -0.125 | [3] -0.15 | [4] -0.088 | [5] 0.077 | [6] 0.158 | [7] -0.004 | [8] 0.078 | [9] -0.006 | [10] -0.012

TNPO3 (UniProt Q9Y5L0)
active: [3] -0.221
inactive: [1] 0.026 | [2] -0.018 | [4] -0.024 | [5] 0.049 | [6] 0.076 | [7] 0.058 | [8] -0.024 | [9] -0.06 | [10] -0.059

UBE2S (UniProt Q16763)
inactive: [1] -0.04 | [2] -0.043 | [3] -0.033 | [4] -0.086 | [5] -0.026 | [6] 0.002 | [7] 0.072 | [8] 0.069 | [9] -0.106 | [10] -0.032

VPS52 (UniProt Q8N1B4)
inactive: [1] 0.065 | [2] -0.005 | [3] -0.132 | [4] -0.039 | [5] 0.037 | [6] 0.086 | [7] 0.015 | [8] 0.08 | [9] 0.02 | [10] 0.016

TMEM70 (UniProt Q9BUB7)
inactive: [1] -0.058 | [2] -0.125 | [3] -0.162 | [4] -0.137 | [5] 0.005 | [6] 0.031 | [7] 0.047 | [8] 0.019 | [9] -0.045 | [10] -0.003

WASHC3 (UniProt Q9Y3C0)
inactive: [1] -0.037 | [2] 0.1 | [4] -0.029 | [5] -0.011 | [6] -0.053 | [7] 0.016 | [8] 0.075 | [9] -0.054 | [10] -0.005
active: [3] -0.271

VKORC1 (UniProt Q9BQB6)
Chain of UniProt Q9BQB6 (Q9BQB6 whole entry, looked up): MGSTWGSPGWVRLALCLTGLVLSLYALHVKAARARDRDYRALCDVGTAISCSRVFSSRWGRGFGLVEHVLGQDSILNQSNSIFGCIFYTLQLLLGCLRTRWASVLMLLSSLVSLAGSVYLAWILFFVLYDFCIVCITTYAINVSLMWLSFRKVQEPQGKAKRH
inactive: [1] -0.006 | [2] 0 | [3] -0.054 | [4] -0.114 | [5] 0.025 | [6] -0.034 | [7] 0.001 | [8] -0.023 | [10] 0.073

WARS1 (UniProt G3V277)
inactive: [1] 0.029 | [2] -0.52 | [3] -0.131 | [4] -0.302 | [5] 0.025 | [6] -0.047 | [8] 0.001

— the supplement of paper PMC10849652
